{
  "source": "PubChem BioAssay AID1619",
  "about": "(SRMLSC, 2009)",
  "note": "The whole screen tested about 220,000 compounds, of which about 830 (0.38%) were called active. Not all results are given here. Entries with a potency or affinity are not part of this list. A number with no mark means an inactive call.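 How the source made its calls: active means compound inhibiting the enzyme by more than half at any dose during confirmatory dose-response retesting; inconclusive means strong single-dose inhibitors picked by rank but not retested; inactive means the rest.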",
  "data": [
    {"target": "Leucine aminopeptidase (Plasmodium falciparum (isolate 3D7)) (UniProt Q8IL11)", "sequence (Q8IL11 whole entry, looked up)": "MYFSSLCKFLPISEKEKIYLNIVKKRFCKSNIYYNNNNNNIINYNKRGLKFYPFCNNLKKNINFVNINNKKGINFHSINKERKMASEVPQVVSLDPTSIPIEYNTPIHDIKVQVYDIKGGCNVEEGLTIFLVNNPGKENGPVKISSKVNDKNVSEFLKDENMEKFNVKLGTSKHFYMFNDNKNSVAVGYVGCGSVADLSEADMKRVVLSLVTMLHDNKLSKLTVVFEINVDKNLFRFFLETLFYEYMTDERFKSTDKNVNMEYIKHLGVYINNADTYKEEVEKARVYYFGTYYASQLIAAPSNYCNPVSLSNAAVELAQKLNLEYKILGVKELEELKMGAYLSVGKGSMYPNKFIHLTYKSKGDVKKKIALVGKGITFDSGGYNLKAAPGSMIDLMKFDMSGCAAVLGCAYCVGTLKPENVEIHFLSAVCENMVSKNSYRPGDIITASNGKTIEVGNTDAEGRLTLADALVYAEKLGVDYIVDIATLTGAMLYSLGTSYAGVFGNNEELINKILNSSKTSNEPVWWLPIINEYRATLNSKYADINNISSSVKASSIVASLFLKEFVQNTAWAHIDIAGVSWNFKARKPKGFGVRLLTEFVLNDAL", "experiment": "P. falciparum M17LAP inhibitors, primary screen, biochemical, fluorogenic H-Leu-NHMec substrate, 1536-well (AID 1619);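 further: plate controls were full reaction with DMSO carrier for no effect and no enzyme background for full effect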", "conditions": "recombinant M17LAP, H-Leu-NHMec fluorogenic kinetic assay; at 30 µM; hits give high values", "units": {"inhibition": "%"}, "values": [
      {"smiles": "CCN1CCN(C(=O)CSc2cc(=O)n(CC)c3ccccc23)CC1", "inhibition": 4.46},
      {"smiles": "CCC(C)NC(=O)CS(=O)Cc1nc(-c2ccccc2C)oc1C", "note": "(centres undefined)", "inhibition": 2.41},
      {"smiles": "Cn1c(N)c(C(=O)c2ccc(F)cc2F)c(=O)n(C)c1=O", "inhibition": 5.53},
      {"smiles": "COC(=O)[C@H](Cc1ccccc1)NC(=O)O[C@H]1C(=O)c2ccc(OC)cc2O[C@@H]1c1ccc2c(c1)OCO2", "inhibition": -10.7},
      {"smiles": "CC(=O)Nc1ccc(NC(=O)[C@@H]2CCCC[C@@H]2C(=O)O)cc1", "inhibition": -3.15},
      {"smiles": "CC(=O)Nc1ccc(NC(=O)C2CCCCC2C(=O)O)cc1", "note": "(centres undefined)", "inhibition": 8.65},
      {"smiles": "O=C(O)C1CCCCC1C(=O)Nc1ccc(-c2ccccc2)cc1", "note": "(centres undefined)", "inhibition": 6.02},
      {"smiles": "O=C(O)Cc1ccc(NC(=O)C2CC=CCC2C(=O)O)cc1", "note": "(centres undefined)", "inhibition": 11.1},
      {"smiles": "COC(=O)c1ccc(NC(=O)C2C3CCC(C3)C2C(=O)O)cc1", "note": "(centres undefined)", "inhibition": 39},
      {"smiles": "CCCOC(=O)c1ccc(NC(=O)C2C3CCC(C3)C2C(=O)O)cc1", "note": "(centres undefined)", "inhibition": 43.4},
      {"smiles": "CN(C(=O)c1ccc(NC(=O)C2CC=CCC2C(=O)O)cc1)c1ccccc1", "note": "(centres undefined)", "inhibition": 45.1},
      {"smiles": "O=C(O)[C@H]1CCCC[C@H]1C(=O)Nc1ccc(Nc2ccccc2)cc1", "inhibition": 54.9},
      {"smiles": "O=C(O)CCSCCCN1C(=O)c2cccc3cccc(c23)C1=O", "inhibition": 8.08},
      {"smiles": "CCCc1cc(=O)[nH]c(SCC(=O)Nc2cc(C)on2)n1", "inhibition": 3.41},
      {"smiles": "Cc1ccc(C2CC(C(F)(F)F)n3nc(C(=O)Nc4c(C)n(C)n(-c5ccccc5)c4=O)cc3N2)cc1", "note": "(centres undefined)", "inhibition": 2.06},
      {"smiles": "COc1ccc(NC(=O)c2ccc(-n3c(C)ccc3C)cc2)c(OC)c1", "inhibition": 4.59},
      {"smiles": "Cc1nc(C)c(-c2csc(Nc3ccc(F)cc3)n2)s1", "inhibition": -0.33},
      {"smiles": "Cc1ccc(Oc2ncc(-c3ccc(Cl)cc3)cn2)cc1", "inhibition": -3.58},
      {"smiles": "CCOC(=O)N1CCN(c2cc(N)c([N+](=O)[O-])cc2F)CC1", "inhibition": -0.96},
      {"smiles": "Cc1ccc(C(=O)Nc2ccn(Cc3ccc(F)cc3)n2)o1", "inhibition": 2},
      {"smiles": "COc1ccc(C(=O)Nc2cccc(C(=O)NCc3ccccc3)c2)cc1", "inhibition": 3.07},
      {"smiles": "Oc1ccc(C(c2nnnn2CCc2ccccc2)N2CCN(c3nc4ccccc4s3)CC2)cc1", "note": "(centres undefined)", "inhibition": 3.87},
      {"smiles": "CCOC(=O)NCc1ccc(Cl)c(Cl)c1", "inhibition": -9.33},
      {"smiles": "CC(C)(C)OC(=O)CN1C(=O)C(Sc2n[nH]c(-c3ccccc3)n2)CCc2ccccc21", "note": "(centres undefined)", "inhibition": 3.43},
      {"smiles": "CCSc1nc(N)nc(-c2cccs2)c1C#N", "inhibition": 5.48},
      {"smiles": "CN(Cc1ccccc1)Cc1nc2c([nH]1)c(=O)[nH]c(=O)n2C", "inhibition": -7.23},
      {"smiles": "CC(NC(=O)c1cccnc1)C(c1cccs1)N1CCN(C)CC1", "note": "(centres undefined)", "inhibition": 0.81},
      {"smiles": "CN(C1CCCCC1)S(=O)(=O)c1ccc(NC(=O)C2CCCCC2C(=O)O)cc1", "note": "(centres undefined)", "inhibition": 44},
      {"smiles": "O=C(O)Cc1ccc(NC(=O)C2CCCCC2C(=O)O)cc1", "note": "(centres undefined)", "inhibition": 19},
      {"smiles": "CCOC(=O)N1CCN(C(=O)c2ccc(CS(=O)(=O)c3c(Cl)cccc3Cl)o2)CC1", "inhibition": 3.87},
      {"smiles": "CCCCOc1ccc(C(=O)OCC(=O)Nc2cc(C)on2)cc1", "inhibition": 2.23},
      {"smiles": "CCOC(=O)c1c(CSCc2ccccc2)oc2ccc(O)c(CN(C)C)c12", "inhibition": -2.1},
      {"smiles": "Cc1ccc2c(=O)[nH]c(Cc3ccccc3C(=O)O)nc2c1", "inhibition": 2.27},
      {"smiles": "Cc1ccc(N/N=C2/CCCNC2=O)cc1", "inhibition": 40.4},
      {"smiles": "Cc1ccc(NN=C2c3ccccc3-c3ccccc32)cc1", "inhibition": 5.01},
      {"smiles": "Cc1ccc(N(CC(O)CN2C(=O)NC(C)(C)C2=O)S(=O)(=O)c2ccc(C)cc2)cc1", "note": "(centres undefined)", "inhibition": -16.4},
      {"smiles": "Fc1ccc(N/N=C/c2ccncc2)c(F)c1", "inhibition": -6.64},
      {"smiles": "Cc1ccc(/C=N/Nc2ccc(Cl)c(C(=O)O)c2)s1", "inhibition": 49.5},
      {"smiles": "O=C(O)c1ccc(/C=N/Nc2cccc(C(F)(F)F)c2)cc1", "inhibition": 16.4},
      {"smiles": "CC(C)(C)c1ccc(/C=N/Nc2cccc(C(=O)O)c2)cc1", "inhibition": 12.1},
      {"smiles": "Cc1ccc(/C=N/Nc2cccc(C(=O)O)c2)s1", "inhibition": 53.6},
      {"smiles": "O=C(O)c1ccc(N/N=C/c2ccc(F)c(F)c2)cc1", "inhibition": 50.5},
      {"smiles": "O=C(O)c1ccc(N/N=C/c2ccc(-c3ccccc3)cc2)cc1", "inhibition": 2.22},
      {"smiles": "O=C(O)c1ccc(/C=N/NC(=O)c2ccc(F)cc2)cc1", "inhibition": 7.3},
      {"smiles": "C=CCNC(=O)CN1CCC(NC(=O)c2ccco2)CC1", "inhibition": 4.27},
      {"smiles": "Cc1ccc(/C=N/NC(=O)Cn2cncn2)cc1", "inhibition": 2.86},
      {"smiles": "CC(=O)N1CCN(c2ccc(NC(=O)c3ccc4c(c3)OCO4)cc2)CC1", "inhibition": -9.38},
      {"smiles": "COc1ccc(C2Nc3ccccc3C(=O)N2c2ccccc2)cc1CN1CCOCC1", "note": "(centres undefined)", "inhibition": -163},
      {"smiles": "CC(/C=C/c1ccc2c(c1)OCO2)=N/NC(=O)c1cccnc1", "inhibition": 17.2}
    ]}
  ]
}
